Source: the supplement of paper PMC6555819

Tests used:
Assay in all cases: PBM binding z-score (relative to random genomic background probes); higher = stronger binding; sequences stand for … in GC…GCGATTGACAGCGTAGAATGAAGG
[1] = test system: FXR:RXRa (NR concentration 270 nM, RXRa partner concentration 90 nM)
Summary of the method: (§1)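 Antibodies against each partner of ligand-free nuclear receptor dimers (one per run) detected binding on custom Agilent 4×180K protein-binding microarrays after 1 h incubation. The double-stranded probes had 34-nt variable regions carrying direct-repeat seeds, single-nucleotide variants, half-site ablations and random human genomic background sequences. Binding z-scores, from regression-normalized fluorescence, use the random background probes as reference.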

[2] = test system: LXRa:RXRa (NR concentration 270 nM, RXRa partner concentration 90 nM)
Summary of the method: as §1

[3] = test system: LXRa homodimer (NR concentration 270 nM)
Summary of the method: as §1

[4] = test system: LXRb:RXRa (NR concentration 270 nM, RXRa partner concentration 90 nM)
Summary of the method: as §1

[5] = test system: LXRb homodimer (NR concentration 270 nM)
Summary of the method: as §1

[6] = test system: PPARa:RXRa (NR concentration 270 nM, RXRa partner concentration 90 nM)
Summary of the method: as §1

[7] = test system: PPARg:RXRa (NR concentration 180 nM, RXRa partner concentration 90 nM)
Summary of the method: as §1

[8] = test system: PPARg:RXRa 270nM:90nM, anti-RXR (NR concentration 270 nM, RXRa partner concentration 90 nM)
Summary of the method: as §1

[9] = test system: PPARg:RXRa 30nM:10nM, anti-RXR (NR concentration 30 nM, RXRa partner concentration 10 nM)
Summary of the method: as §1

[10] = test system: PPARg:RXRa 90nM:30nM, anti-RXR (NR concentration 90 nM, RXRa partner concentration 30 nM)
Summary of the method: as §1

[11] = test system: PPARg:RXRa DBDmut IVT, anti-RXR (DBD mutation: RXRa K156A/R161A, NR concentration 270 nM, RXRa partner concentration 90 nM)
Summary of the method: as §1

[12] = test system: PPARg:RXRa IVT, anti-PPARg (NR concentration 270 nM, RXRa partner concentration 90 nM)
Summary of the method: as §1

[13] = test system: PPARg DBDmut:RXRa IVT, anti-PPARg (DBD mutation: PPARg1 K132A/R137A, NR concentration 270 nM, RXRa partner concentration 90 nM)
Summary of the method: as §1

[14] = test system: PPARg DBDmut IVT, anti-PPARg (DBD mutation: PPARg1 K132A/R137A, NR concentration 270 nM)
Summary of the method: as §1

[15] = test system: PPARg homodimer (NR concentration 180 nM)
Summary of the method: as §1

[16] = test system: PXR:RXRa (NR concentration 270 nM, RXRa partner concentration 90 nM)
Summary of the method: as §1

[17] = test system: PXR homodimer (NR concentration 270 nM)
Summary of the method: as §1

[18] = test system: RARa:RXR (NR concentration 270 nM, RXRa partner concentration 90 nM)
Summary of the method: as §1

[19] = test system: RARa homodimer (NR concentration 270 nM)
Summary of the method: as §1

[20] = test system: RARb:RXRa (NR concentration 270 nM, RXRa partner concentration 90 nM)
Summary of the method: as §1

| Sequence | PBM binding z-score [1] | PBM binding z-score [2] | PBM binding z-score [3] | PBM binding z-score [4] | PBM binding z-score [5] | PBM binding z-score [6] | PBM binding z-score [7] | PBM binding z-score [8] | PBM binding z-score [9] | PBM binding z-score [10] | PBM binding z-score [11] | PBM binding z-score [12] | PBM binding z-score [13] | PBM binding z-score [14] | PBM binding z-score [15] | PBM binding z-score [16] | PBM binding z-score [17] | PBM binding z-score [18] | PBM binding z-score [19] | PBM binding z-score [20] |
| --- | --- | --- | --- | --- | --- | --- | --- | --- | --- | --- | --- | --- | --- | --- | --- | --- | --- | --- | --- | --- |
| TCATATAGGTAATACAGGTGAAAGCCGGCATCTA | 0.854 | 1.36 | 0.571 | 1.21 | -0.105 | 1.96 | 1.68 | 2.68 | 3.73 | 3.35 | 3.7 | 3.6 | 1.75 | 1.32 | 1.14 | 0.985 | 0.433 | 1.36 | 0.756 | 0.757 |
| CCTCGGATGACAACAGGAGGTCAGAGCTGCCAGA | 0.859 | 1.83 | 1.84 | 1.53 | -0.0301 | 1.91 | 0.547 | 0.588 | -0.476 | 0.0996 | -0.191 | -0.245 | 0.202 | -0.797 | 1.63 | 1.72 | 0.385 | 2.22 | 1.58 | 2.02 |
| TCATATAGGTAAACAGGTGAAAGGCCGTAAGTTA | 1.02 | 0.944 | 0.383 | 0.971 | 0.244 | 3.2 | 5.16 | 4.67 | 4.73 | 5.29 | 4.71 | 4.59 | 1.06 | 1.36 | 1.42 | 0.956 | 0.656 | 1.37 | 1.25 | 0.989 |
| TAGCCGAGGTCATGCGGGCCAGTATAGTGTCGGC | 7.46 | 5.94 | 1.69 | 4.64 | 1 | 6.24 | 6 | 6.15 | 2.74 | 4.56 | 1.88 | 4.29 | 1.82 | 0.598 | 2.81 | 5.79 | 2.14 | 6.18 | 0.453 | 5.17 |
| TCTTTTAGTTGATTAGGGCAACCGAAACAGCGGA | 1.17 | 0.955 | 0.422 | 0.976 | 2.11 | 1.45 | 0.152 | 2.66 | 4.27 | 3.34 | 2.25 | 2.54 | 2.77 | 2.73 | 1.2 | 0.77 | 0.929 | 0.951 | 1.25 | 1.79 |
| CGAACGAGGCCATGAGTTGATAGCAAATGCCGAT | -0.039 | -0.24 | -0.636 | -0.483 | -1.01 | 0.273 | 0.728 | 0.586 | -0.00312 | 0.44 | 1.62 | 0.713 | -0.17 | -0.886 | 0.125 | -0.17 | -0.294 | 0.133 | -0.191 | 0.941 |
| ACTCGGAGGACAAAGGTCTGAGCTACGCCAGTGA | -0.108 | -0.415 | -0.354 | -0.796 | -0.665 | 0.582 | 1.95 | 3.29 | 1.06 | 3.02 | -0.243 | 0.315 | -0.994 | -1.15 | 0.144 | -0.428 | -0.379 | -0.531 | -0.889 | 1.3 |
| CCTAGTTGGTCAATGTCACACACGCTATAGGTAC | 0.436 | 0.678 | 0.613 | 1.1 | 1.1 | 0.77 | 1.17 | 0.745 | 0.448 | 0.257 | 1.5 | 1.6 | 1.25 | 1.28 | 1.57 | 0.71 | 0.574 | 0.851 | 1.91 | 1.4 |
| GCTATTAGTTGAAAGGGCAAGCGAATGATTCTCG | 0.532 | 0.54 | -0.0155 | 0.379 | -0.106 | 2.13 | 2.5 | 4.12 | 2.04 | 4.08 | 0.45 | 0.54 | -0.251 | 0.055 | 1.28 | 0.469 | 0.0641 | 1.19 | 0.795 | 1.94 |
